The text below walks through data of ChEMBL document CHEMBL3988442, “University of Dundee, Small-Polar-MMV Screening Library” (2021).

Out of some 53,000 compounds screened, about 900 (1.7%) showed an effect of 50% or more. The sample as a whole holds a higher share of strong results than the screen did.

The test system of the assay is Mycobacterium tuberculosis. Description: Cornell - Phenotypic assay to identify agents that inhibit growth of Mycobacterium tuberculosis. Format: functional. Further details: scale not given: direction of the effect not stated beside the values. The following applies: 10 mM as filed; unlikely as a test dose.
Consider `COCC(=O)N1CCCCC1c1ccncn1` (configuration not stated), for which the “Percent Effect” value amounted to -40.59%.

With `COCc1nc2cc(NCc3ccc(C)o3)ccc2o1`, the “Percent Effect” value was 107.3%.

`Cc1oncc1C(=O)N1CCC2(CC1)CC(N1CCOCC1)C2.O=C(O)C(F)(F)F`: the “Percent Effect” value is reported as 14.16%.

On to `CN(C)Cc1cnn(-c2ccccc2C(=O)NCCC2CCCN2C)c1` (configuration not stated), for which the “Percent Effect” value is recorded as 17.58%.

As to `Br.CCOc1ccc(N(CC(=O)c2ccccc2)C2=NCCCCC2)cc1`, the “Percent Effect” value was 104.2%.

For `Cc1cs/c(=N\C(=O)Cn2nc(N3CCOCC3)ccc2=O)[nH]1`, the “Percent Effect” value is 32.69%.

In the case of `O=C(NCC(=O)N1CCc2ccccc2C1)c1ccoc1`, the “Percent Effect” value was determined as -20.14%.

`N#CC1COCCN1C(=O)c1cccc2cc[nH]c12` (configuration not stated): the “Percent Effect” value is listed as 15.8%.

On to `COc1ccc(Oc2cncc(C3CCCN3C(C)=O)n2)cc1` (configuration not stated), for which the “Percent Effect” value is recorded as -6.062%.

Regarding `Cc1ccc(-c2cc(CN3CCCC(Cn4cncn4)C3)on2)cc1` (configuration not stated), the “Percent Effect” value came out at 8.833%.

Turning to `CCn1c(N)nc2cc(C(=O)N(C)Cc3cc(C(C)(C)C)n[nH]3)cnc21`, the “Percent Effect” value is 12.68%.

On to `Cc1ccccc1CN1CCCN(S(=O)(=O)N(C)C2CCCCC2)CC1`, for which the “Percent Effect” value came out at 58.2%.

With `CC(C(=O)NCC(C)(C)c1ccc2c(c1)OCCO2)n1cncn1` (configuration not stated), the “Percent Effect” value came out at -4.418%.

Regarding `NC(=O)NCC(=O)N1CCCC(OCc2cccnc2)C1` (configuration not stated), the “Percent Effect” value is reported as -45.31%.

Consider `CCCN(CC(F)(F)F)S(=O)(=O)c1cc(C(N)=O)n(C)c1`, for which the “Percent Effect” value turned out to be -26.73%.

With `C=C/C=c1\c(=C/C)oc2c(NCc3ccccc3)nc(C)nc12`, the “Percent Effect” value came out at 70.49%.

Take `Cc1nnc([C@@]23CCO[C@@H]2CCN(Cc2ccc4c(c2)OCO4)C3)o1`: the “Percent Effect” value amounted to -5.266%.

For `CCC(NC(=O)c1nn(C)cc1C(=O)O)c1ccc(C)cc1` (configuration not stated), the “Percent Effect” value was 2.527%.

For `O=C(CCC(=O)N1CCC(OCc2cccnc2)CC1)c1ccccc1`, the “Percent Effect” value amounted to -10.19%.

On to `CCN(CC)c1ccc(NS(=O)(=O)c2cnn(C)c2)cn1`, for which the “Percent Effect” value is given as 9.807%.

For `O=C(NCC1(O)COCCN(Cc2cccc(O)c2)C1)c1ccccn1` (configuration not stated), the “Percent Effect” value came to -47.38%.

With `Cc1[nH]ncc1CCCNC(=O)Nc1ccccc1`, the “Percent Effect” value is -14.63%.

With `CN1C(=O)CCCC12CCCN(Cc1cccs1)C2.O=C(O)C(F)(F)F` (configuration not stated), the “Percent Effect” value was found to be 15.82%.

`O=S(=O)(NC1CCCCC12OCCO2)c1cc(F)cc(F)c1` (configuration not stated): the “Percent Effect” value worked out at 56.69%.

Regarding `CNC(=O)c1cnn2c(C3CCCN3)ccnc12` (configuration not stated), the “Percent Effect” value is given as -26.66%.

With `Cc1cc2cccc(NC(=O)N3CCC(N4CCSCC4)CC3)c2o1`, the “Percent Effect” value was 26.32%.

On to `Cc1cnc(NC(=O)N2CCCC2)s1`, for which the “Percent Effect” value is reported as 13.69%.

Turning to `Cn1cc(S(=O)(=O)Nc2c(F)cccc2N2CCCC2)cn1`, the “Percent Effect” value was -1.726%.

`C[S+]([O-])c1nncn1CC(=O)c1cccc(Cl)c1` (configuration not stated): the “Percent Effect” value was found to be 12.76%.

For the compound `Cc1csc(C(Cc2ccsc2)NC(=O)CN(C)Cc2cccnc2)n1.Cl` (configuration not stated), the “Percent Effect” value was found to be 14.48%.

For the compound `O=C(c1ccc(S(=O)(=O)N2CCSCC2)cc1)N1CCC(O)C1` (configuration not stated), the “Percent Effect” value came out at 10.6%.

`CC(C)CC(=O)Nc1ccc(Oc2ccsc2C(=O)O)cc1`: the “Percent Effect” value was determined as 38.91%.

In the case of `CN(C)C(=O)c1ccc2ccc(N3CCN(CC4CC4)CC3)n2c1`, the “Percent Effect” value turned out to be -12.17%.

With `CC(C)N1CCC2(CCN(C(=O)c3cccnc3)CC2)C1.O=C(O)C(F)(F)F.O=C(O)C(F)(F)F`, the “Percent Effect” value was -3.69%.

As for `CC(C)(C)Oc1ccncc1NCc1cscn1`, the “Percent Effect” value is given as 55.35%.

For the compound `CCc1oc(C(=O)N(C)Cc2ccncc2)cc1CN(CC)CC`, the “Percent Effect” value came to 3.07%.

With `O=C(Nc1ccccc1OC1CCOC1)c1ccon1` (configuration not stated), the “Percent Effect” value worked out at -36.9%.

For the compound `Cc1nc(NCCc2ccccc2)cc(C(=O)N2CCCCC2)n1`, the “Percent Effect” value is -12.22%.

As to `CC[C@H](C)Nc1nccc(-c2cnc3sccn3c2=O)n1`, the “Percent Effect” value is listed as -1.989%.

For the compound `CCOCC(=O)Nc1ncn(Cc2cccc(Br)c2)n1`, the “Percent Effect” value came out at -12.98%.

On to `CC(C)(C)C(=O)NS(=O)(=O)c1ccc(F)cc1C(F)(F)F`, for which the “Percent Effect” value is listed as 31.3%.

Take `CC(C)NC(=O)C1(Cc2ccccc2-c2cncnc2)CCCNC1` (configuration not stated): the “Percent Effect” value is on record as -1.5%.

Turning to `CC(Nc1ccc2c(c1)CCC2)c1nc(C2CC2)no1` (configuration not stated), the “Percent Effect” value was 27.18%.

For `CCOCCCn1c(NC(=O)c2cnn(C)c2)nc2ccccc21`, the “Percent Effect” value was 87.33%.

Turning to `NCc1n[nH]c(=O)n1-c1cccc(Cl)c1Cl`, the “Percent Effect” value is given as -49.88%.

As to `Cc1cccc(NC2CCN(C(=O)Nc3ccc(F)c(F)c3)CC2)n1`, the “Percent Effect” value came out at 108.1%.

For `OC1CCN(Cc2cc3c(cc2Br)OCCO3)CC1`, the “Percent Effect” value is recorded as 5.885%.
